Assay [1] is described as follows: qHTS assay to test for compound auto fluorescence at 535 nm (green) in HEK293 cells (AID 720680).
Assay [2] can be described thus: qHTS assay to test for compound auto fluorescence at 460 nm (blue) in HEK293 cell free culture (AID 720681). The essentials:
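Compounds were added to cell-free DMEM with 10% FBS and fluorescence read directly. The blue channel used 405 nm excitation and 460 nm emission, with triamterene as the reference fluorophore.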

The nature of assay [3]: qHTS assay to test for compound auto fluorescence at 535 nm (green) in HEK293 cell free culture (AID 720682). The essentials: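 DMEM + 10% FBS, cell-free; cpd or DMSO pinned in; Ex485/Em535 read; output as fluorescein-equivalent signal.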
Assay [4] in a line: qHTS assay to test for compound auto fluorescence at 590 nm (red) in HEK293 cell free culture (AID 720683). The essentials: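 Cell-free wells of DMEM with 10% FBS received compound, and intrinsic fluorescence was read at excitation/emission 540/590 nm. Values expressed as equivalence to Rose Bengal sodium.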
Assay [5] can be described thus: qHTS assay to test for compound auto fluorescence at 590 nm (red) in HepG2 cell free culture (AID 720684). The procedure, abridged:
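Auto fluorescence equivalency versus Rose Bengal sodium, red channel Ex/Em 540/590 nm; compounds in cell-free MEM/10% FBS; DMSO vehicle control.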

The nature of assay [6]: qHTS assay to test for compound auto fluorescence at 460 nm (blue) in HepG2 cell free culture (AID 720685). The essentials:
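Cell-free plates of MEM plus 10% FBS received 23 nL compound or DMSO vehicle; blue-channel (405/460 nm) intensity scored against triamterene as reference fluorophore.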

The nature of assay [7]: qHTS assay to test for compound auto fluorescence at 535 nm (green) in HepG2 cell free culture (AID 720686).
Assay [8] can be described thus: qHTS assay to test for compound auto fluorescence at 460 nm (blue) in HepG2 cells (AID 720687). The procedure, abridged: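 HepG2 cells in MEM with 10% FBS, attached overnight at 37 C, were exposed to compound or DMSO for 1 hr at 37 C, 5% CO2. Blue fluorescence was read at 405/460 nm, with triamterene as reference fluorophore.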
Assay [9] can be described thus: qHTS assay to identify small molecule antagonists of the glucocorticoid receptor (GR) signaling pathway - cell viability counter screen (AID 720693). Note: nearly all actives have a fitted effect of over 55% in size.
Assay [10] in a line: qHTS assay for identifying genotoxic compounds that show differential cytotoxicity against isogenic chicken DT40 cell lines with known DNA damage response pathways - Rev3 mutant cell line (AID 743014). Note: nearly all actives have a fitted effect of over 55% in size. Note: potency is the fitted concentration of half-maximal effect.
Assay [11] is described as follows: qHTS assay for identifying genotoxic compounds that show differential cytotoxicity against isogenic chicken DT40 cell lines with known DNA damage response pathways - Rad54/Ku70 mutant cell line (AID 743015). Note: nearly all actives have a fitted effect of over 60% in size. Note: potency is the fitted concentration of half-maximal effect.
Assay [12] in a line: qHTS assay to identify small molecule antagonists of the androgen receptor (AR) signaling pathway - cell viability counter screen (AID 743033; note: nearly all actives have a fitted effect of over 45% in size).
The target in assay [13] is Androgen receptor (Homo sapiens) (UniProt P10275). The assay can be described thus: qHTS assay to identify small molecule antagonists of the androgen receptor (AR) signaling pathway (AID 743035; active = well fitted inhibition curve with a large enough effect in the signal ratio in the repeat runs, not every such curve was filed as active; the % refers to the signal ratio). The procedure, abridged: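 Antagonist mode: AR-bla HEK293 cells co-treated with test compounds and agonist R1881 for 16 h at 37C, 5% CO2. Beta-lactamase activity read as FRET fluorescence after 2 h room-temperature substrate loading.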
Sequence of Androgen receptor (Homo sapiens) (P10275 whole entry, looked up): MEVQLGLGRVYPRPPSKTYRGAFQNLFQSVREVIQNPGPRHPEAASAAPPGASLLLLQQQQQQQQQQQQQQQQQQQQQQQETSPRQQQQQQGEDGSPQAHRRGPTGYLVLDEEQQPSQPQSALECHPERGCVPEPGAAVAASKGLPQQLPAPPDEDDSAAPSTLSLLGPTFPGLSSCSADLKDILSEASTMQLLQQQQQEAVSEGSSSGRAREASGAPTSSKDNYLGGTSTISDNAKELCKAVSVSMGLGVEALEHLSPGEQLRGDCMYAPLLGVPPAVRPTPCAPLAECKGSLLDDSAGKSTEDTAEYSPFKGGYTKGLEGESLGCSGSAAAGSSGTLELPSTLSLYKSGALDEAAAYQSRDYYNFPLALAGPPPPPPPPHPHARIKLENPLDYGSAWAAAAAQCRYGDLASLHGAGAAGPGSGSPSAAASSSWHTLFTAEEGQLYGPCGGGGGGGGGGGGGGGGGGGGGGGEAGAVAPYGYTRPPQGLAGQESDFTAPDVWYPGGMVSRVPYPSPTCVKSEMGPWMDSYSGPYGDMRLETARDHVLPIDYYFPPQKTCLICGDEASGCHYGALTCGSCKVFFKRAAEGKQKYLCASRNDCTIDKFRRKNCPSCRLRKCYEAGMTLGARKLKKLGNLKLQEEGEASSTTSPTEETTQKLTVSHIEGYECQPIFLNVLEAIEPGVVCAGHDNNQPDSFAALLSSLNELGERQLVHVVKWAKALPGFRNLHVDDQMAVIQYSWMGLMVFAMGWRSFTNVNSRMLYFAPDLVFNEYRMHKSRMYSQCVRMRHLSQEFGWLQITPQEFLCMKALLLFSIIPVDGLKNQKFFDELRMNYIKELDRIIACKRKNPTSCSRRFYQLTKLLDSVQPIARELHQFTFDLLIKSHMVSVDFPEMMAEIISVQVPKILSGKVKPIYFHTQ

The target is the same in assay [14]. The assay can be described thus: qHTS assay to identify small molecule agonists of the androgen receptor (AR) signaling pathway (AID 743036; active = well fitted activation curve with a large enough effect in the signal ratio in the repeat runs, with a control signal flat, not every such curve was filed as active; the % refers to the signal ratio). The procedure, abridged:
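Screening used 2,000 AR-bla HEK293 cells per well, treated 16 h at 37C with test compounds in DMSO alongside positive and DMSO-only controls; beta-lactamase activity was then read by LiveBLAzer B/G FRET fluorescence after 2 h at room temperature.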

Assay [15] shares this target. The experiment in a line: qHTS assay to identify small molecule agonists of the androgen receptor (AR) signaling pathway using the MDA cell line (AID 743040; note: nearly all actives have a fitted effect of over 20% in size; note: potency is the fitted concentration of half-maximal effect). The procedure, abridged: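 Testing was done with the MDA-kb2 AR-luc line, a human breast carcinoma stably transfected with MMTV-luciferase containing AR and GR response elements. Cells were exposed 16 h at 37C before ONE-Glo luminescence detection.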

Assay [16] can be described thus: qHTS assay to identify small molecule antagonists of the androgen receptor (AR) signaling pathway using the MDA cell line - cell viability counter screen (AID 743041; note: nearly all actives have a fitted effect of over 45% in size). The essentials:
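Compound exposure lasted 16 h at 37C in MDA-kb2 AR-luc cells stimulated with R1881. Protease-based CellTiter-Fluor reagent was applied for the final 30 min and fluorescence measured.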

For assay [17], the target named is Androgen receptor (Homo sapiens) (UniProt P10275). The experiment in a line: qHTS assay to identify small molecule antagonists of the androgen receptor (AR) signaling pathway using the MDA cell line (AID 743042; note: nearly all actives have a fitted effect of over 55% in size). The essentials: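 MDA-kb2 breast carcinoma cells carrying MMTV-luciferase (AR/GR responsive) were co-treated with compounds and the agonist R1881 for 16 h at 37C. Inhibition read as ONE-Glo luminescence; CellTiter-Fluor fluorescence measured in parallel for cytotoxicity.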

In assay [18] the target is Glucocorticoid receptor (Homo sapiens) (UniProt P04150). The assay can be described thus: qHTS assay to identify small molecule agonists of the glucocorticoid receptor (GR) signaling pathway (AID 720691; active = well fitted activation curve with a large enough effect in the signal ratio in the repeat runs, not every such curve was filed as active; the % refers to the signal ratio). The procedure, abridged: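 Agonist-mode qHTS in HeLa cells stably expressing a glucocorticoid-response-element beta-lactamase reporter. Fluorescence intensity read with FRET substrate (2 h, room temperature) after 18 h compound treatment at 37 C.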
Sequence of Glucocorticoid receptor (Homo sapiens) (P04150 whole entry, looked up): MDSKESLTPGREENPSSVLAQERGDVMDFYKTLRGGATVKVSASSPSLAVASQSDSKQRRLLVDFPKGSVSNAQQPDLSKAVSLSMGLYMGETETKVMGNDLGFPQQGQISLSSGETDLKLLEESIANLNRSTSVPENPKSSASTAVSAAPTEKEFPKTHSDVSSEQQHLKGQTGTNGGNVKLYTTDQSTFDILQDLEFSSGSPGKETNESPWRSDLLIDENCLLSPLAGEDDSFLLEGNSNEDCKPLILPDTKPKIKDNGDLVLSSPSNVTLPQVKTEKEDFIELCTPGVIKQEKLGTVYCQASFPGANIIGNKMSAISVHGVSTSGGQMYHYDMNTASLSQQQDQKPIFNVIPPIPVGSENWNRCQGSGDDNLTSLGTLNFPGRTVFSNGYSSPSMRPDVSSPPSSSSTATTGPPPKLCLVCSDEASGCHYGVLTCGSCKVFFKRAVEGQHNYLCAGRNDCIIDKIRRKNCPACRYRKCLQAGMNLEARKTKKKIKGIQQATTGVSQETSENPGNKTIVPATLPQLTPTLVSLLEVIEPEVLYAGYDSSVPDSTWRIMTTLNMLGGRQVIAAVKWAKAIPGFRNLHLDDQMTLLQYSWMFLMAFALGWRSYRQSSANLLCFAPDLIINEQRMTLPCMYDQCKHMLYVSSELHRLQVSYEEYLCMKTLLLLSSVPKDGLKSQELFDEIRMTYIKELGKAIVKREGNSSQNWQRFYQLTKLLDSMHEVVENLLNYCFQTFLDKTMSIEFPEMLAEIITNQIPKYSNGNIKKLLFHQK

The nature of assay [19]: qHTS assay for identifying genotoxic compounds that show differential cytotoxicity against isogenic chicken DT40 cell lines with known DNA damage response pathways - wild type cell line (AID 743012). Note: nearly all actives have a fitted effect of over 60% in size. Note: potency is the fitted concentration of half-maximal effect. The procedure, abridged: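 Viability by ATP luminescence (CellTiter-Glo, 30 min RT) after 40 h compound treatment at 37 C/5% CO2, using 300 parental DNA repair-proficient DT40 cells per well.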

Results filed as inconclusive are left out. The source made the active and inactive calls. Unless noted, calls come from the whole dose curve; as a rule, active = well fitted curve in the direction sought with a large enough effect in the repeat runs; inconclusive = weak or mixed curves; inactive = no such curve, though single readings can be large; an effect the other way counts as inactive or inconclusive.

Take `CCOc1ccc(C(=O)OCCN(CC)CC)cc1`: the result in assay [1], in assay [2], in [3], in assay [4], in assay [5] and in assay [6] was inactive. Besides, the result in [7], in [8], in assay [9], in [13] and in assay [14] was inactive. The Potency was 21.1 µM (active) in [10] and 26.6 µM (active) in assay [11]. For the same compound, the Potency entry in assay [12], in assay [15], in [16] and in assay [17] was “inactive” throughout.

Take `Nc1nc2c(ncn2COC(CO)CO)c(=O)[nH]1`: the outcome in [1], in [2], in [3], in assay [4], in assay [5] and in assay [6] was inactive. In addition, the result in assay [7], in assay [8] and in assay [9] was inactive. Also, the Potency entry in assay [18] and in assay [16] was “inactive” throughout. Further, the Potency was 2.85 µM (active) in assay [19] and 8.04 µM (active) in [11].

As for `CN1CCN(c2cc3c(cc2F)c(=O)c(C(=O)O)cn3-c2ccc(F)cc2)CC1`, the compound was called inactive in [1], in [2], in assay [3], in [4], in [5] and in assay [6]. Besides, the compound was called inactive in [7], in assay [8] and in assay [9]. In addition, the Potency result in assay [18] and in assay [17] was “inactive” each time. The Potency in assay [19] is 23.7 µM (active); in assay [11] it was 29.8 µM (active); in assay [15], 26.6 µM (active).

Regarding `CC(C)(C)NCCNC(C)(C)C`, the call in assay [1], in [2], in [3], in assay [4], in assay [5] and in [6] was inactive. Besides, the result in assay [7], in [8] and in [9] was inactive. For the same compound, the Potency entry in [19], in [10], in assay [11], in [12] and in assay [16] was “inactive” each time.

Regarding `O=S(O)CO`, the compound was called inactive in [1], in [2], in [3], in assay [4], in [5] and in [6]. Further, the compound was classed as inactive in assay [7], in [8], in [9] and in assay [13]. Further, the Potency result in [19], in assay [10], in assay [11], in assay [12], in assay [15] and in assay [16] was “inactive” in each case. Also, in assay [17], the Potency entry is “inactive”.

Take `COCCCOCCCOC`: the outcome in [1], in [2], in assay [3], in assay [4], in assay [5] and in assay [6] was inactive. Further, the call in assay [7], in [8] and in assay [9] was inactive. The Potency entry in assay [19], in assay [10], in assay [12] and in assay [16] was “inactive” in each case.

On to `CC[N+](C)(C)c1cccc(O)c1`, for which the outcome in [1], in assay [2], in assay [3], in assay [4], in assay [5] and in assay [6] was inactive. Also, the call in assay [7], in assay [8] and in assay [9] was inactive. Moreover, the Potency entry in [19], in assay [10], in [11], in assay [12] and in assay [16] was “inactive” each time.

Take `CC(C)(CC(=O)O)C(=O)O`: the outcome in assay [1], in [2], in [3], in assay [4], in assay [5] and in [6] was inactive. The compound was called inactive in assay [7], in assay [8], in assay [9], in [13] and in assay [14]. In addition, the Potency result in [19], in assay [10], in assay [11], in assay [12], in [15] and in assay [16] was “inactive” each time. In assay [17], the Potency result was “inactive”.

In the case of `Cc1c(O)cccc1O`, the outcome in assay [1], in [2], in assay [3], in assay [4], in assay [5] and in [6] was inactive. The compound was called inactive in assay [7], in [8] and in assay [9]. Besides, the Potency entry in [19], in assay [10], in assay [12] and in assay [16] was “inactive” in each case.

For the compound `CC(=O)CC(C)(C)C1CCCCC1`, the result in assay [1], in assay [2], in [3], in [4], in assay [5] and in assay [6] was inactive. The call in assay [7], in assay [8] and in assay [9] was inactive. Besides, the Potency entry in [19], in assay [12] and in assay [16] was “inactive” each time.

On to `NCCc1cnc[nH]1`, for which the outcome in assay [1], in assay [2], in [3], in [4], in assay [5] and in assay [6] was inactive. Moreover, the call in [7], in [8] and in assay [9] was inactive. For the same compound, the Potency entry in assay [19], in [11], in assay [12] and in assay [16] was “inactive” throughout.

As for `NS(=O)(=O)c1ccccc1Cl`, the compound was called inactive in assay [1], in assay [2], in [3], in assay [4], in assay [5] and in [6]. The compound was classed as inactive in assay [7], in assay [8] and in assay [9]. Also, the Potency entry in assay [19], in assay [10], in assay [11], in assay [12] and in [16] was “inactive” each time.

`Cc1ccc(=O)n(-c2ccccc2)c1`: the result in assay [1], in assay [2], in [3], in [4], in assay [5] and in assay [6] was inactive. The result in assay [7], in [8] and in assay [9] was inactive. The Potency entry in assay [19], in [11], in assay [12] and in assay [16] was “inactive” in each case.

Values taken from PubChem BioAssay (Tox21).
